Laboratory results as given in PubChem BioAssay AID434982 (The Scripps Research Institute Molecular Screening Center, 2010).
Hit rate of the full screen: of about 15,000 compounds, about 60 (0.4%) were called active. No stated cut-off is given here; in the data, active means activation above about 2.2%; inactive means the rest. The list comes from a sample in which actives are over-represented; it also holds similar structures and randomly drawn compounds.

test: agonists of NOTCH signaling (AID 434982); details: NOTCH signaling luciferase reporter cells, luminescence; at 2.5 µM; active compounds read high

activation, inactive:
CSc1nsc(SC)c1C(=O)NC(=O)NNc1ccc(F)c(Cl)c1 -0.35%
N#C/C(=C\c1cccn1S(=O)(=O)c1ccccc1)C(=O)c1ccccc1 0.09%
Cc1ccc(S(=O)(=O)NNC(=O)CCc2nc(-c3ccc(Cl)cc3)no2)cc1 0.6%
Clc1ccc(C2=NN(Cc3ccccc3)CC2)s1 0.29%
O=c1[nH]/c(=C/c2ccc(OC(F)(F)F)cc2)c(=O)[nH]/c1=C/c1ccc(OC(F)(F)F)cc1 -0.83%
CS(=O)(=O)/N=C(\N)c1ccncc1 -1.1%
COc1ccc(CCN=C(C)c2cc(Cl)cc(Cl)c2O)cc1OC -0.13%
Cc1nnsc1C(=O)NN(C)c1ccc([N+](=O)[O-])cn1 -0.31%
COC(=O)c1ccccc1NC(=O)c1ccc(Oc2cc(Cl)cc(Cl)c2)o1 -0.31%
O=C(O)c1ccccc1N/C=C/[N+](=O)[O-] -0.62%
COc1cccc(/C=C2\SC(=S)C(N)C2=O)c1OC (stereo not drawn) 0.34%
CCOC(=O)C(=CNc1nc(-c2ccc(Cl)cc2)cs1)C(=O)OCC -0.64%
COc1cc(C=C(C#N)C#N)cc(OC(C)=O)c1OC(C)=O -0.27%
O=C1C(Nc2ccccc2)=CC(c2ccc([N+](=O)[O-])cc2)N1c1ccccc1 (stereo not drawn) -0.41%
Cc1c(S(=O)(=O)N2CCOCC2)ccc(Cl)c1F -1.27%
COc1cccc(/C=N/NC(=S)Nc2cc(C(F)(F)F)cc(C(F)(F)F)c2)c1O -0.66%
CCOC(=O)COc1cccc2c(C)cc(=O)oc12 -0.24%
O=C(O)C#Cc1cccc2ccccc12 -0.45%
Cc1nc(-c2ccccn2)n2nnnc2c1Cl -0.27%
N/C(=N\OC(=O)CCn1cccc(C(F)(F)F)c1=O)c1ccc(OC(F)(F)F)cc1 -0.58%
COc1cc(CC/C(C)=N/O)ccc1O 0.52%
O=C(Nc1ccc(OC(F)F)cc1)Nc1coc(-c2ccccc2)c1 -0.11%
NC(=O)C1CCN(CC(O)CSc2ccc(F)cc2)CC1 (stereo not drawn) -5.86%
Cn1c(SCC(=O)c2ccc(Cl)cc2)nnc1-c1cnccc1C(F)(F)F -0.25%
COc1ccc2cc(/C(C)=N/OC(=O)Nc3ccccc3)ccc2c1 0.13%
O=C(O)CC1(CC(=O)Nc2ccc(N3CCCCC3)cc2)CCCCC1 -0.6%
O=S(=O)(Oc1ccc(Cl)c(Cl)c1)c1c(Cl)sc(Cl)c1Br -0.59%
S=C1NCN(CCCn2ccnc2)CN1 0.16%
